# In PubChem BioAssay AID504375 (National Center for Advancing Translational Sciences (NCATS), 2011):
# The campaign covered roughly 1,600 compounds. About 25 (2%) were called active. Roughly 7% stayed inconclusive and do not appear here. Only a selection was taken, and actives are over-represented in it overall. A number with no mark means an inactive call. Calls come from the whole dose curve; as a rule, active = well fitted inhibition curve with a large enough effect; inconclusive = small, poorly fitted or top-dose-only effect, or effect the other way; inactive = no such curve, though single readings can be large or run the other way.
# Target: Runt-related transcription factor 1 (Homo sapiens) + Core-binding factor subunit beta (Homo sapiens) (UniProt Q01196+Q13951)
# Sequence (Q01196 whole entry, looked up): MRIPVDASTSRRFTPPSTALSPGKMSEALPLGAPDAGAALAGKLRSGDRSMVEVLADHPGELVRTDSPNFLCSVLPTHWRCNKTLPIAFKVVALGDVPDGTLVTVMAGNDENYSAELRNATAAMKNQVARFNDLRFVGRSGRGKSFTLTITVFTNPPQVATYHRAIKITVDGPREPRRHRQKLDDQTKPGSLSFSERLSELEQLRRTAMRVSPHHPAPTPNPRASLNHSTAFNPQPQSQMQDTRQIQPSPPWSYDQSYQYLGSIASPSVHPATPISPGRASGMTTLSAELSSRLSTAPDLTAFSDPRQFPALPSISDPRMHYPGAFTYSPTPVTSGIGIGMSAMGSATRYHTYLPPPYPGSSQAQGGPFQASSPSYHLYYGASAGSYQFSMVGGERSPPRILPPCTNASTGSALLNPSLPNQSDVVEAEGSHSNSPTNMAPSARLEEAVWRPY
# Sequence (Q13951 whole entry, looked up): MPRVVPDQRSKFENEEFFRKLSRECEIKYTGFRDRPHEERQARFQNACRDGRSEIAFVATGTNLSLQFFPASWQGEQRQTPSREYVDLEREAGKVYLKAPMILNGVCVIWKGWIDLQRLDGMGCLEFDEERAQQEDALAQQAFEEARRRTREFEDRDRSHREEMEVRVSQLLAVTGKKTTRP
# Assay: qHTS Assay for Compounds Blocking the Interaction Between CBF-beta and RUNX1 for the Treatment of Acute Myeloid Leukemia: Hit Validation with Orthogonal Assay
# Conditions: CBFbeta-RUNX1 binding orthogonal assay, biochemical; series mostly up to 41 µM; activity change, negative = inhibition: at the top concentration
# Source text: NIH Chemical Genomics Center [NCGC]
# NIH Molecular Libraries Probe Production centers Network [MLPCN]
# Assay Submitter (PI): Paul Liu
# Core Binding Factor (CBF) abnormalities are associated with 20-25% of all acute myeloid leukemias (AML), of which 5-10% are further sub classified as acute myelomonocytic leukemia with eosinophilia, also known as M4Eo in the FAB classification scheme. This subtype of leukemia is usually associated with chromosome 16 inversion (p13:q22). Chromosome 16 inversion results in formation of the fusion oncogene CBFB-MYH11, which encodes the fusion protein CBF-beta-SMMHC.
# It has been hypothesized that the interference of CBF-beta and RUNX1 binding could have therapeutic implications for patients with CBF mediated leukemias. We developed a CBF-beta and RUNX1 binding assay in AlphaScreenTM format and optimized it for high throughput screening to search for inhibitors. The goal of this project is to screen MLPCN's compound collection (MLSMR) for identifying the inhibitors of the interaction between CBF-beta and RUNX1 proteins as research probes. If these probes work well in the animal models, the ultimate goal of this project is to development a new drug treatment for this disease.
# This assay can not be used to assess how apparent inhibitors interfere with protein binding, and whether inhibitors specifically bind to either protein. Disruption of this protein-protein interaction, through any mechanism, is the intended target activity.
# The present data set was run to confirm the activity of hits from the primary screen using an orthogonal assay technology for measuring protein-protein interaction disruption.
# A TR-FRET (time resolved fluorescence resonance energy transfer) assay was performed using the same assay buffer, protein concentrations and incubation times as described previously in the AlphaScreen assay, except that terbium (Tb+) labeled anti-his-antibody and XL665 linked streptavidin were used to capture the binding signal. The Tb+ labeled anti-his-antibody captures His(6)-CBF and XL665 linked streptavidin binds to biotin-RUNX1. The binding of RUNX1 to CBFbrings Tb+ and XL665 to proximity resulting in a TR-FRET signal. Briefly, in a white 384-well plate, 10 µl/well of mixture of biotin-RUNX1 and His(6)-CBFwere incubated with 10 µl/well buffer (positive control) or 10 µl/well compounds (negative control) for 20 min followed by an addition of 10 µl/well of Tb+ labeled anti-his(6)-antibody and XL665 linked streptavidin. After 90 min of incubation in the dark, the assay plate was measured in the Envision plate reader using TR-FRET detection mode. For the 1536-well plate format, 3 µl/well mixture of biotin-RUNX1 and His(6)-CBF (30 nM per protein) was incubated with 23 nl/well compound (dissolved in 100% DMSO) or the equivalent DMSO concentration (positive control) for 30 min followed by the addition of 1 µl/well of 0.44 ng Tb+ labeled anti-his(6)-antibody and 5 nM streptavodin-XL665. After 90 min of incubation, the assay plate was measured in the Envision plate reader.
# The TR-FRET assay for detecting interaction between HIV-I Tat and […] was similarly performed with the recombinant full-length HIV-I Tat CLADE B and HIV-I Tat Biotin conjugated proteins supplied by Diatheva (Fano, Italy). Briefly, the His-CBF and Biotin-RUNX1 complex at a working concentration of 83.3 nM per protein were pre-incubated in assay buffer for 10 minutes on ice. Then HIV-I Tat or unlabeled CBF were added to reach final concentrations (Supplementary Figure 4b) and incubated for 5 minutes. Finally anti-His antibody and streptavidin-XL665 at a final concentration of 2.2 ng and 5 nM, respectively, were added to the plate, which was incubated for 1 hr prior to reading on the PerkinElmer Envision plate reader.
# Keywords: MLSMR, MLPCN, NIH Roadmap, qHTS, NCGC, Core binding factor, CBF, CBF-beta, Acute myeloid leukemia
# % is set by controls: 0 for no effect and ±100 for the full control effect; potency is the fitted concentration of half-maximal effect.
Structure (SMILES),"activity change, negative = inhibition",Potency
CC(C)c1nc2oc3c(N(C)CCO)ncnc3c2c2c1CCC2,-6.9%,
Cc1cc(NC(=O)CN2CCOCC2)n(-c2ccccc2)n1,4.36%,
CN(C)c1cc(-c2ccc([N+](=O)[O-])cc2)oc(=O)c1Cl,7.12%,
O=C(NC(=S)Nc1ccccc1N1CCCC1)c1ccco1,3.85%,
Clc1nc(Cl)nc(-c2cn(-c3ccccc3)c3ccccc23)n1,-21.3%,
c1ccc2oc(-c3ccn[nH]3)cc2c1,13%,
CC(C)(C)c1ccc(C(=O)Nc2ccc(S(N)(=O)=O)cc2)cc1,-14.1%,
CSc1cccc(NC(=O)Nc2ccccc2C(N)=O)c1,3.24%,
COc1ccc(C(=O)COc2ccc(C)cc2NC(C)=O)cc1,1.31%,
Cc1onc(-c2c(Cl)cccc2Cl)c1C(=O)c1ccc(F)cc1,-0.245%,
Cc1nc2c(c(=O)c3ccccc3n2C)c(=O)n1-c1ccccc1,1.95%,
CCCCc1c(C)nc(N2CCCC2)[nH]c1=O,0.526%,
CC1CCC2(CC1)NC(=S)N(C(C)(C)C)N2 (stereo not given),-0.587%,
Cc1onc(-c2ccccc2)c1C(=O)NNC(=S)NC(=O)c1ccc2c(c1)OCO2,0.0734%,
COc1ccc(OS(=O)(=O)c2c(C)noc2C)cc1,14.1%,
C/C(=N\NC(=O)Cn1nc(C)cc1C)c1ccc([N+](=O)[O-])cc1,53.1%,
Nc1c(Cl)ncnc1NCC(O)CO (stereo not given),-0.893%,
COc1cccc(N/C(=N/C(=S)Nc2ccc(C)cc2C)Nc2nc(C)cc(C)n2)c1,-7.98%,
CC(C)NC(=O)NNC(=O)Cn1nnc(-c2cccc(Cl)c2Cl)n1,2.25%,
Cc1[nH]c(=O)[nH]c1C(=O)CCCCC(=O)OCC(=O)Nc1ccccn1,,44.7 nM (active)
Cc1cc(C)c(OCC(=O)N(Cc2ccc(N(C)C)cc2)C2CCS(=O)(=O)C2)c(C)c1 (stereo not given),1.38%,
CC(C)(C)NC(=O)c1cccc2c1C(=O)c1ccccc1-2,19.1%,
NS(=O)(=O)c1ccc(Sc2ccccn2)c([N+](=O)[O-])c1,54.9%,
CN1C2CCC1CC(NC(=O)c1ccc(Cl)cc1)C2 (stereo not given),10.2%,
CN(C)c1ccc(NC(=O)Nc2csc3ccccc23)cc1,-4.5%,
O=C(Nc1ccc(Cl)cc1)N1CCCC(Cn2cccc2)C1 (stereo not given),-9.6%,
Cc1nc(C)c(-c2ccn(C(=O)NC(C)C)n2)s1,-3.96%,

Structure (SMILES),"activity change, negative = inhibition",Potency
C=CCNC(=S)NCC,-15.6%,
Cc1ccc(Cl)cc1NC(=S)NN,-11.4%,
O=C(/C=C/c1cn(CC(O)CN2CCCCC2)c2ccccc12)c1ccccc1 (stereo not given),7.34%,
COCc1cc(=O)n2[nH]c(C(C)(C)C)cc2n1,-2.01%,
CCOC(=O)COc1nc2c(c(-c3ccco3)c1C#N)CCc1ccccc1-2,0.967%,
CCc1sc(N)nc1-c1ccccc1,9.08% [at 22.1 µM],
COc1ccc(C2Sc3ccccc3N(CCN(C)C)C(=O)C2OC(C)=O)cc1 (stereo not given),-5.56%,
Cc1ccc(Cl)cc1NC(=S)N(CCN(C)C)C(C)c1ccccn1 (stereo not given),,1220 nM (active)
Cc1cc(Cl)c2cc3ccccc3cc2n1,-4.05%,
CCCCC(=O)Nc1ccc(NC(=S)NC(=O)c2ccco2)cc1OC,-1.9%,
O=C(NC(=S)NNC(=O)c1ccccc1O)c1ccco1,,3160 nM (active)
CC(=O)Nc1ccc(NS(=O)(=O)c2ccc(C)cc2)cc1[N+](=O)[O-],31.5%,
Cc1ccccc1NC(=S)Nc1ccccn1,-11.9%,
Cc1nnc(NC(=O)c2ccccc2NC(=O)c2ccccc2)s1,-23.7%,
Cc1ccc(NC(=S)Nc2ccccn2)cc1C,17.3%,
COc1ccccc1/C=C/C=N/n1c(-c2ccccn2)n[nH]c1=S,11.2%,
O=C(CCl)NCCCN(C(=O)C(Cl)Cl)c1ccc([N+](=O)[O-])cc1,20.2%,
NC(=O)c1ccc(NC(=O)COC(=O)/C=C/c2ccc3c(c2)OCO3)cc1,21.1%,
CC(=O)Oc1ccc(C(=O)Nc2cccc(-c3nnc(-c4ccco4)o3)c2)cc1,-5.88%,
O=C(O)c1ccccc1C(=O)Nc1ccc(-n2ccc(C(F)(F)F)n2)cc1,-6.89%,
COc1ccccc1N1C(=O)[C@@H]2[C@H](C1=O)[C@H](C(=O)c1ccc(OC(C)=O)cc1)N1N=CC=C[C@@H]21,21.1%,
CCCNC(=S)Nc1ccccc1,1.82%,
CC1CC(C)(C)NC(=S)O1 (stereo not given),-6.64%,
Cc1cc(-c2ccccc2C(=O)Nc2ccccc2O)on1,-2.53%,
CCOc1ccc(/C(C)=N/NC(=O)Cn2nc([N+](=O)[O-])cc2C)cc1,2.61%,
C/C(=N\O)C1CC(CC(=O)O)C1(C)C (stereo not given),5.63%,
CN(C)C(=S)Nc1ccc(Cl)cc1,-10.5%,

Structure (SMILES),"activity change, negative = inhibition",Potency
COc1cccc(/C=N/n2nnnc2N)c1,8.92%,
Fc1c(CSC(=S)N2CCOCC2)cccc1CSC(=S)N1CCOCC1,8.61%,
CCC(=O)Nc1cccc(C(=O)OC)c1,1.37%,
CN1c2ccccc2C(=O)/C(=C\Nc2ccc(F)cc2)S1(=O)=O,3.72%,
CN(C(=O)C(Cl)Cl)C1CC2C=CC1C2 (stereo not given),8.58%,
O=C(OCC1OC(OC(=O)c2cc(O)c(O)c(OC(=O)c3cc(O)c(O)c(O)c3)c2)[C@@H](OC(=O)c2cc(O)c(O)c(OC(=O)c3cc(O)c(O)c(O)c3)c2)C(OC(=O)c2cc(O)c(O)c(OC(=O)c3cc(O)c(O)c(O)c3)c2)C1OC(=O)c1cc(O)c(O)c(OC(=O)c2cc(O)c(O)c(O)c2)c1)c1cc(O)c(O)c(OC(=O)c2cc(O)c(O)c(O)c2)c1 (stereo not given in full),,10000 nM (active)
COc1cc(/C=N\NC(=O)CNC(=O)C(c2ccccc2)c2ccccc2)ccc1O,11.9%,
COCCn1c(-c2ccc(Br)cc2)nc2oc3cc(OC)ccc3c(=O)c2c1=O,13.3%,
O=C1c2ccccc2C(=O)N1/N=C/c1ccc(O)c(O)c1O,,2820 nM (active)
O=C(Nc1ccc2ccccc2c1)c1ccc(Cl)cc1Cl,-9.19%,
Cc1cc(=O)n2[nH]c(CCC(=O)O)nc2n1,14.9%,
Cc1n[nH]c(C)c1CCC(=O)N/N=C/c1cccs1,15.4%,
CSCC[C@H](NC(=O)OC(C)(C)C)C(=O)N/N=C/c1cccc2nccnc12,33.1%,
Cc1onc(-c2ccccc2)c1C(=O)NC(=S)NNC(=O)c1ccco1,-16.1%,
Cc1c2c(c(O)c3c(O)cccc13)C(=O)O[C@H]2C1C(N(C)C)C(O)=C(C(N)=O)C(=O)[C@H]1O (stereo not given in full),,2240 nM (active)
CC(C)(O)P(=O)(O)CCc1ccccc1,15.2%,
Cc1cccc(NC(=S)N(CCN(C)C)C(C)c2ccccn2)c1 (stereo not given),3.34% [at 22.1 µM],
CCc1cccc(NC(=O)CCCCCC2NC(=O)NC2C)c1 (stereo not given),,56.2 nM (active)
COc1cc(NCc2ccccc2O)c2ncccc2c1,9.87%,
COC(=O)[C@@H](NC(=O)NC1CCCCC1C)C(C)C (stereo not given in full),4.32%,
Cn1nc(-c2ccccc2)cc1NS(=O)(=O)c1ccccc1,14.9%,
CN(C)S(=O)(=O)c1ccc(Cl)c(NC(=O)CN2CCN(Cc3ccc4c(c3)OCO4)CC2)c1,7.92%,
COc1ccc(/C=N/NC(=O)c2ccc(Br)cc2)cc1CN1CCOCC1,15.4%,
O=C(O[C@@H]1OC2COC(=O)c3cc(O)c(O)c(O)c3-c3c(cc(O)c(O)c3O)C(=O)O[C@@H]([C@H]1O)[C@@H]2O)c1cc(O)c(O)c(O)c1,,891 nM (active)
CN1CCN(C(=O)C23CC4CC(C)(CC(C)(C4)C2)C3)CC1,-9.9%,
S=c1[nH]nc([C@@H]2C[C@H]2c2ccccc2)n1-c1ccccc1Cl,-7.38%,
CCN(CC)S(=O)(=O)c1cccc(NC2=NCCCCC2)c1,-3.88%,

Structure (SMILES),"activity change, negative = inhibition",Potency
CCCc1cc(=O)oc2c(CN(CC)CC)c(O)c(Cl)cc12,19.6%,
C/C(=N\NC(=O)c1cc(-c2cccc([N+](=O)[O-])c2)n[nH]1)c1ccc(F)cc1,24.3%,
c1ccc(N2CCOCCOCCOCCOCC2)cc1,-0.0612%,
O=C(NN1C(=O)C2CCCCC2C1=O)c1ccco1 (stereo not given),-0.159%,
O=C(NNC(=S)Nc1ccccc1C(F)(F)F)C1CC1,1.1%,
O=C(O)C1=CC(=C(c2ccc(O)c(C(=O)O)c2)c2ccc(O)c(C(=O)O)c2)C=CC1=O,,7940 nM (active)
CCCCCNc1nc2sc3c(c2c(=O)n1-c1cccc(Cl)c1)CCN(C)C3,10.2%,
COc1ccc(/C=C/C(=O)Oc2cc(O)cc(O)c2)cc1,3.35%,
CC(C)(C)OC(=O)N1CCCN(C(=O)Nc2cccc(Cl)c2)CC1,-9.47%,
O=[N+]([O-])c1cc(Cl)cc(/C=N/NC(=S)Nc2ccc(S(=O)(=O)N3CCOCC3)cc2)c1O,36.7%,
CCN(CC)S(=O)(=O)c1ccc(/C=C/C(=O)Nc2ccc(N3CCOCC3)cc2)cc1,8.12%,
CCN1C/C(=C/c2cccs2)c2nc3ccccc3c(C(=O)O)c2C1,30.8%,
COc1ccc(NS(=O)(=O)c2ccc(Cl)s2)cn1,7.73%,
Cc1cc(C)c2c(N)c(-c3nnc(SCc4ccc(Cl)cc4)n3C)sc2n1,-7.93%,
COC(=O)c1ccccc1N=Nc1c(C)noc1C,12.7%,
O=C1OCC2OC(O)C(O)C(O)C2OC(=O)c2cc(O)c(O)c(O)c2-c2c(O)c(O)c3oc(=O)c4c(c(O)c(O)c5oc(=O)c2c3c54)-c2c1cc(O)c(O)c2O (stereo not given),,398 nM (active)
Cc1nn(C)c(Sc2ccccn2)c1[N+](=O)[O-],17.8%,
Nc1ccc(Oc2ccccc2F)nc1,4.8%,
O=C(O)C[C@@H]1C(=O)O[C@@H]2C(COC(=O)c3cc(O)c(O)c(O)c3)O[C@@H](OC(=O)c3cc(O)c(O)c(O)c3)[C@@H](OC(=O)c3cc(O)c(O)c4c3[C@H]1[C@H](O)C(=O)O4)[C@H]2OC(=O)c1cc(O)c(O)c(O)c1 (stereo not given in full),,89.1 nM (active)
CC(C)Nc1cc(C(C)(C)C)nc2c(-c3ccccc3)cnn12,4.12%,
O=c1c(O)cccc2cc(O)c(O)c(O)c12,,1260 nM (active)
CC(=O)N1N=C2c3ccccc3CCC2C1c1cccs1 (stereo not given),7.29%,
CCN(CC)c1ccc(/C=N/N2CCN(Cc3ccccc3Cl)CC2)c(O)c1,3.34%,
CCCCCc1ccc(S(=O)(=O)Nc2cc(C)ccn2)cc1,-8.73%,
